Measurements taken from PubChem BioAssay AID1159580 (chemical genetic matrix, 2015).
Several values for one entry are separate records, joined by “and”; a condition that tells them apart may be missing. Identical values can stand only once. About 2,000 (36%) of roughly 5,500 compounds were called active. Roughly 18% stayed inconclusive and do not appear here. Cut-off read from the data, not from the text of the source: active = normalized growth mostly below about 0.91 (no sharp cut-off); inconclusive = no clear call, values can overlap the other calls; inactive = mostly above about 0.92. Some of the results follow.

Assay: chemical genetic growth profiling, strain panel (AID 1159580);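 note: tested at 20 µM; growth read once vehicle control cultures reached saturation at 30 °C; 1 = growth at the plate median or of vehicle wells; lower values mean less growth of the strain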
Conditions: growth OD

Measured: normalized growth

NC(CO)C(=O)NNCc1ccc(O)c(O)c1O (configuration not stated)
active: S. cerevisiae deletion strains, locus YMR058W, strain fet3, stronger effect = lower value 0.688 | S. cerevisiae deletion strains, locus YNL209W, strain ssb2, stronger effect = lower value 0.9
inactive: S. cerevisiae deletion strains, locus YJR066W, strain TOR1, stronger effect = lower value 0.99 | S. cerevisiae deletion strains, locus YJR075W, strain HOC1, stronger effect = lower value 1.01 and 0.944 | S. cerevisiae deletion strains, locus YKL009W, strain mrt4, stronger effect = lower value 0.973 | S. cerevisiae deletion strains, locus YKL068W, stronger effect = lower value 1.01 | S. cerevisiae deletion strains, locus YKL085W, strain MDH1 (second series), stronger effect = lower value 1 | S. cerevisiae deletion strains, locus YKL085W, strain MDH1, stronger effect = lower value 1 | S. cerevisiae deletion strains, locus YKL160W, strain elf1, stronger effect = lower value 1.02 | S. cerevisiae deletion strains, locus YKR001C, strain vps1, stronger effect = lower value 0.986 | S. cerevisiae deletion strains, locus YKR026C, strain gcn3, stronger effect = lower value 0.991 | S. cerevisiae deletion strains, locus YKR091W, strain srl3, stronger effect = lower value 0.993 | S. cerevisiae deletion strains, locus YLL001W, strain dnm1, stronger effect = lower value 1.03 | S. cerevisiae deletion strains, locus YLL026W, stronger effect = lower value 1.02 | S. cerevisiae deletion strains, locus YLL041C, strain sdh2, stronger effect = lower value 1 | S. cerevisiae deletion strains, locus YLR027C, strain aat2, stronger effect = lower value 1.01 | S. cerevisiae deletion strains, locus YLR039C, strain RIC1, stronger effect = lower value 1.01 | S. cerevisiae deletion strains, locus YLR058C, strain SHM2, stronger effect = lower value 1.01 | S. cerevisiae deletion strains, locus YLR102C, strain apc9, stronger effect = lower value 0.983 | S. cerevisiae deletion strains, locus YLR113W, strain HOG1, stronger effect = lower value 1.1 | S. cerevisiae deletion strains, locus YLR221C, strain rsa3, stronger effect = lower value 0.951 | S. cerevisiae deletion strains, locus YLR258W, strain gsy2, stronger effect = lower value 0.974 | S. cerevisiae deletion strains, locus YLR262C, strain YPT6 (second series), stronger effect = lower value 0.915 | S. cerevisiae deletion strains, locus YLR262C, strain YPT6, stronger effect = lower value 1.04 | S. cerevisiae deletion strains, locus YLR268W, strain sec22, stronger effect = lower value 0.984 | S. cerevisiae deletion strains, locus YLR320W, strain mms22, stronger effect = lower value 0.987 | S. cerevisiae deletion strains, locus YLR330W, strain CHS5, stronger effect = lower value 1.01 | S. cerevisiae deletion strains, locus YLR342W, strain FKS1 (second series), stronger effect = lower value 1.06 | S. cerevisiae deletion strains, locus YLR342W, strain FKS1, stronger effect = lower value 1.01 | S. cerevisiae deletion strains, locus YLR357W, strain rsc2, stronger effect = lower value 0.911 | S. cerevisiae deletion strains, locus YLR370C, strain arc18, stronger effect = lower value 0.995 | S. cerevisiae deletion strains, locus YLR371W, strain rom2, stronger effect = lower value 0.991 | S. cerevisiae deletion strains, locus YLR384C, strain iki3, stronger effect = lower value 1 | S. cerevisiae deletion strains, locus YLR418C, strain cdc73, stronger effect = lower value 0.98 | S. cerevisiae deletion strains, locus YML016C, strain PPZ1, stronger effect = lower value 1.01 | S. cerevisiae deletion strains, locus YML032C, strain rad52, stronger effect = lower value 0.993 | S. cerevisiae deletion strains, locus YML120C, strain ndi1, stronger effect = lower value 1.01 | S. cerevisiae deletion strains, locus YML124C, strain tub3, stronger effect = lower value 0.996 | S. cerevisiae deletion strains, locus YMR078C, strain ctf18, stronger effect = lower value 0.992 | S. cerevisiae deletion strains, locus YMR125W, strain sto1, stronger effect = lower value 1.01 | S. cerevisiae deletion strains, locus YMR129W, stronger effect = lower value 0.992 | S. cerevisiae deletion strains, locus YMR205C, strain PFK2, stronger effect = lower value 1.07 | S. cerevisiae deletion strains, locus YMR223W, strain ubp8, stronger effect = lower value 1.01 | S. cerevisiae deletion strains, locus YMR231W, strain pep5, stronger effect = lower value 0.991 | S. cerevisiae deletion strains, locus YMR307W, strain GAS1, stronger effect = lower value 1 and 0.976 | S. cerevisiae deletion strains, locus YNL067W, strain RPL9B, stronger effect = lower value 0.984 | S. cerevisiae deletion strains, locus YNL071W, strain lat1, stronger effect = lower value 1.01 | S. cerevisiae deletion strains, locus YNL153C, strain GIM3, stronger effect = lower value 1 | S. cerevisiae deletion strains, locus YNL175C, strain NOP13, stronger effect = lower value 0.988 | S. cerevisiae deletion strains, locus YNL183C, strain NPR1, stronger effect = lower value 0.99 | S. cerevisiae deletion strains, locus YNL197C, strain WHI3, stronger effect = lower value 0.935 | S. cerevisiae deletion strains, locus YNL224C, strain SQS1, stronger effect = lower value 1.01 | S. cerevisiae deletion strains, locus YNL233W, strain BNI4, stronger effect = lower value 0.998 | S. cerevisiae deletion strains, locus YNL248C, strain rpa49, stronger effect = lower value 0.946 | S. cerevisiae deletion strains, locus YNL250W, strain rad50, stronger effect = lower value 0.983 | S. cerevisiae deletion strains, locus YNL271C, strain bni1, stronger effect = lower value 1 | S. cerevisiae deletion strains, locus YNL298W, strain CLA4, stronger effect = lower value 0.988 | S. cerevisiae deletion strains, locus YNL307C, strain MCK1, stronger effect = lower value 0.982 | S. cerevisiae deletion strains, locus YNL322C, strain KRE1 (second series), stronger effect = lower value 0.999 | S. cerevisiae deletion strains, locus YNR049C, strain mso1, stronger effect = lower value 0.99 | S. cerevisiae deletion strains, locus YNR052C, strain pop2, stronger effect = lower value 1.01 | S. cerevisiae deletion strains, locus YOL012C, strain htz1 0.788 | S. cerevisiae deletion strains, locus YOL147C, strain pex11, stronger effect = lower value 0.98 | S. cerevisiae deletion strains, locus YOR001W, strain rrp6, stronger effect = lower value 1.03 | S. cerevisiae deletion strains, locus YOR061W, strain CKA2, stronger effect = lower value 1.01 | S. cerevisiae deletion strains, locus YOR069W, strain VPS5, stronger effect = lower value 1 | S. cerevisiae deletion strains, locus YOR070C, strain gyp1, stronger effect = lower value 0.972 | S. cerevisiae deletion strains, locus YOR080W, strain dia2, stronger effect = lower value 1.01 | S. cerevisiae deletion strains, locus YOR083W, strain WHI5 (second series), stronger effect = lower value 0.978 | S. cerevisiae deletion strains, locus YOR083W, strain WHI5, stronger effect = lower value 0.986 | S. cerevisiae deletion strains, locus YOR106W, strain vam3, stronger effect = lower value 0.948 | S. cerevisiae deletion strains, locus YOR136W, strain idh2, stronger effect = lower value 0.97 | S. cerevisiae deletion strains, locus YOR144C, strain elg1, stronger effect = lower value 0.987 | S. cerevisiae deletion strains, locus YOR184W, strain ser1, stronger effect = lower value 0.993 | S. cerevisiae deletion strains, locus YOR231W, strain MKK1, stronger effect = lower value 1.07 | S. cerevisiae deletion strains, locus YOR265W, strain rbl2, stronger effect = lower value 0.996 | S. cerevisiae deletion strains, locus YOR270C, strain vph1, stronger effect = lower value 0.996 | S. cerevisiae deletion strains, locus YOR290C, strain snf2, stronger effect = lower value 0.957 | S. cerevisiae deletion strains, locus YOR316C, strain cot1, stronger effect = lower value 0.991 | S. cerevisiae deletion strains, locus YPL051W, strain arl3, stronger effect = lower value 0.973 | S. cerevisiae deletion strains, locus YPL055C, strain LGE1, stronger effect = lower value 1.01 and 0.959 | S. cerevisiae deletion strains, locus YPL078C, strain atp4, stronger effect = lower value 1.02 | S. cerevisiae deletion strains, locus YPL106C, strain sse1, stronger effect = lower value 0.936 | S. cerevisiae deletion strains, locus YPL240C, strain hsp82, stronger effect = lower value 0.991 | S. cerevisiae deletion strains, locus YPL241C, strain CIN2, stronger effect = lower value 1.01 | S. cerevisiae deletion strains, locus YPL256C, strain CLN2, stronger effect = lower value 1.09 | S. cerevisiae deletion strains, locus YPR119W, strain clb2, stronger effect = lower value 0.999 | S. cerevisiae deletion strains, locus YPR141C, strain kar3, stronger effect = lower value 0.987 | S. cerevisiae deletion strains, locus YPR163C, strain tif3, stronger effect = lower value 0.991 | S. cerevisiae deletion strains, locus YPR167C, strain met16, stronger effect = lower value 0.994 | S. cerevisiae deletion strains, strain wtn01, stronger effect = lower value 1.02 | S. cerevisiae strains, strain wild type, stronger effect = lower value 1
